Reference: the supplement of paper PMC11732987, “Enantioselective OTUD7B fragment discovery through chemoproteomics screening and high-throughput optimisation” (Communications Chemistry, 2025)

Assays:
Experiment in all cases: log2 ratio of Biotin-Ahx-Ub-VS probe labelling (fragment/DMSO); higher = less target engagement (more negative = stronger competition), active = hit call of the paper (q ≤ 0.05, log2 ratio ≤ -1)
Details in all cases: compound concentration: 200 uM; treatment time: 3 h
[1] = biological target: T1, USP19 (UniProt O94966)
T1 sequence (whole entry): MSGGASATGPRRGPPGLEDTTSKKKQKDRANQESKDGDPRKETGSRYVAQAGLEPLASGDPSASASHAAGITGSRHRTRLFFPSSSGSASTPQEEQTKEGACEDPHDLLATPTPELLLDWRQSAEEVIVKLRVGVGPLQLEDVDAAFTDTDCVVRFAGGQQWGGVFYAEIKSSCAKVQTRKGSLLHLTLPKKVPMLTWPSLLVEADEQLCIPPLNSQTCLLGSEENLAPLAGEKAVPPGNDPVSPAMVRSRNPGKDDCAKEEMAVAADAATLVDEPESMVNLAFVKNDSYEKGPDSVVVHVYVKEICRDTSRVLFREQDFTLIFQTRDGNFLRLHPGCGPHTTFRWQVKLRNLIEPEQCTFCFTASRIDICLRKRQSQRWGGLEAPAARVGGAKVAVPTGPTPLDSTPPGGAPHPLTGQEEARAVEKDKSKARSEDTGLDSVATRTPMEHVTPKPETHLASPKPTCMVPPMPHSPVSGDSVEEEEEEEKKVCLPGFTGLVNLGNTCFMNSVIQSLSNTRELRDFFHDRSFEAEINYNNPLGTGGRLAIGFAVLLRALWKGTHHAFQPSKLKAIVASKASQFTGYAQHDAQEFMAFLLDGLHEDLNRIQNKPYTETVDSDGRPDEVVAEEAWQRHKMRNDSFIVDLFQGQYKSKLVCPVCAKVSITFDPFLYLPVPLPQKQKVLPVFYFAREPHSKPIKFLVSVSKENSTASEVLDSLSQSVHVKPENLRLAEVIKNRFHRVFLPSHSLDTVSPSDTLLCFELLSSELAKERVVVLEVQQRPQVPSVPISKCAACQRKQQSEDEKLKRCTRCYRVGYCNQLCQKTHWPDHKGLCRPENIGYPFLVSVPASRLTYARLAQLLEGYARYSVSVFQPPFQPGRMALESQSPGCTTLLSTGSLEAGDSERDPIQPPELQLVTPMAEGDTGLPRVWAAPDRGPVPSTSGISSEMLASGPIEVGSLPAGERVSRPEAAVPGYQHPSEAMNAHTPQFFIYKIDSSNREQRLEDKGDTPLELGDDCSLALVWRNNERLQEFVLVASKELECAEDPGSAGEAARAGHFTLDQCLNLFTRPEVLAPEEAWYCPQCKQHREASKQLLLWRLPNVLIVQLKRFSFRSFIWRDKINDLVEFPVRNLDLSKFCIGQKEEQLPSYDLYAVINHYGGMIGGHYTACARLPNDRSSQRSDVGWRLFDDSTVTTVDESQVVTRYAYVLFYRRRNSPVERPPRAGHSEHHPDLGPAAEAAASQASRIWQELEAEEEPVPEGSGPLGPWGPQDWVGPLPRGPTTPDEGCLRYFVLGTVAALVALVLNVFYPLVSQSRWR
How it was run: (§1)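 The table lists average log2 ratios of fragment over vehicle, from an unpaired t-test on global-median-normalised Spectronaut label-free quantities. Proteins with ≥2 unique peptides were used. Samples were HEK293T lysate (495 µg) treated in triplicate with fragment at 200 µM or vehicle for 3 h, then with Biotin-Ahx-Ub-VS (0.5 µM final) for 1 h, with labelled DUBs NeutrAvidin-enriched and run by diaPASEF LC-MS/MS.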

[2] = biological target: USP24 (UniProt Q9UPU5)
How it was run: as §1

[3] = biological target: T2, USP25 (UniProt Q9UHP3)
T2 sequence (whole entry): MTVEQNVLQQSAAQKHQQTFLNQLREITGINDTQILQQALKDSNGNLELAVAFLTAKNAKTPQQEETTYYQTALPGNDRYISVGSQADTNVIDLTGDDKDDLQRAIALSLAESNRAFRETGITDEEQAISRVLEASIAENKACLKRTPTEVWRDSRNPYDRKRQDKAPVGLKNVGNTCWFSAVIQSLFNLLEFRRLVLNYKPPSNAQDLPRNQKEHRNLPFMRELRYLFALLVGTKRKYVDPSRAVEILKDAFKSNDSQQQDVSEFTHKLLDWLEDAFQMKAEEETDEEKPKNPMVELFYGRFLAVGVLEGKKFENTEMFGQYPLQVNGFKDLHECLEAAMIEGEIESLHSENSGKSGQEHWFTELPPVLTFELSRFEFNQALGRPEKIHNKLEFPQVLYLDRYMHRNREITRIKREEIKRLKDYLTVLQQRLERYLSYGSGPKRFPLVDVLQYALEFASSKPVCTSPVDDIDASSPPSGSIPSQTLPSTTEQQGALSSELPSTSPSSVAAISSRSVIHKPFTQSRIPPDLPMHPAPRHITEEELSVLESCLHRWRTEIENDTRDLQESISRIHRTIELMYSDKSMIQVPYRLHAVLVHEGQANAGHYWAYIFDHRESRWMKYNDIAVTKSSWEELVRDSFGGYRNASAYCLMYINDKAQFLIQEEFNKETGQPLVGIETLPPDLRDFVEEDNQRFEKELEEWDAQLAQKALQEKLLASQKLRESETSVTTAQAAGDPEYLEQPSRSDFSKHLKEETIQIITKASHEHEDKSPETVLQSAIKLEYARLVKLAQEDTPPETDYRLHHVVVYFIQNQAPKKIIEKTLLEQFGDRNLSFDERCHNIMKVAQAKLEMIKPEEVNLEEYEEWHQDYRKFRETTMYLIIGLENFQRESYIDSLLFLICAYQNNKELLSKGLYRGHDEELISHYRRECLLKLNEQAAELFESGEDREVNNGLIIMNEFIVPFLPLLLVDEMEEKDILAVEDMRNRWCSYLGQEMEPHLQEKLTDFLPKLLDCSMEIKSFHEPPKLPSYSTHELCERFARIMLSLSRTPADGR
How it was run: as §1

[4] = biological target: T3, USP28 (UniProt Q96RU2)
T3 sequence (whole entry): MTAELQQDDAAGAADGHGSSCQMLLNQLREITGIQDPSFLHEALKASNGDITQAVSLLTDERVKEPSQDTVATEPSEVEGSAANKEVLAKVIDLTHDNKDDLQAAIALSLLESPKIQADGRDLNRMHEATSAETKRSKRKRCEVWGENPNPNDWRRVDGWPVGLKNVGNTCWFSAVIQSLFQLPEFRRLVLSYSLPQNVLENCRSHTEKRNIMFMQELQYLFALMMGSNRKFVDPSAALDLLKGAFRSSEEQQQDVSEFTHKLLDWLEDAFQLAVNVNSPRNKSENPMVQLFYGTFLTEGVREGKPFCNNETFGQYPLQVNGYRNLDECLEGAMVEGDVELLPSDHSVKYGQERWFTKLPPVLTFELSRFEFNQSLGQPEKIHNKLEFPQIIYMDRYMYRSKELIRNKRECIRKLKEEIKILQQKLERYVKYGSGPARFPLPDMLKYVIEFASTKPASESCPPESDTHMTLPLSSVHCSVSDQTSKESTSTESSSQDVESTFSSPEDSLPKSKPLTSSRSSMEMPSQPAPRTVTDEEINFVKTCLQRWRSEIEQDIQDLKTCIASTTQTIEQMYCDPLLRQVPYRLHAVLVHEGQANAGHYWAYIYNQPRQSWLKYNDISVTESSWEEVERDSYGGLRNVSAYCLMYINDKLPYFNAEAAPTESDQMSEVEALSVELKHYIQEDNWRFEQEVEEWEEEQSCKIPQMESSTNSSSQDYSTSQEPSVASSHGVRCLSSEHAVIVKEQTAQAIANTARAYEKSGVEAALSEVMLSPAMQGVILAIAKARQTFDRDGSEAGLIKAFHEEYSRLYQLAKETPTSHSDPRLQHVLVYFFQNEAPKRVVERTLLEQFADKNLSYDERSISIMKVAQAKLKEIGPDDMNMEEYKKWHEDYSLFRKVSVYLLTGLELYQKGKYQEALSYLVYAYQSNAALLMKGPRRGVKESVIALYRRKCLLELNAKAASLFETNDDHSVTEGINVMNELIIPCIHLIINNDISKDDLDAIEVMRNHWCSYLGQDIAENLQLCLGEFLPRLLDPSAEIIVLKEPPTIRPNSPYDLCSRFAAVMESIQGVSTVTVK
How it was run: as §1

Measured: log2 ratio of Biotin-Ahx-Ub-VS probe labelling

Sequence of USP24 (Q9UPU5 whole entry): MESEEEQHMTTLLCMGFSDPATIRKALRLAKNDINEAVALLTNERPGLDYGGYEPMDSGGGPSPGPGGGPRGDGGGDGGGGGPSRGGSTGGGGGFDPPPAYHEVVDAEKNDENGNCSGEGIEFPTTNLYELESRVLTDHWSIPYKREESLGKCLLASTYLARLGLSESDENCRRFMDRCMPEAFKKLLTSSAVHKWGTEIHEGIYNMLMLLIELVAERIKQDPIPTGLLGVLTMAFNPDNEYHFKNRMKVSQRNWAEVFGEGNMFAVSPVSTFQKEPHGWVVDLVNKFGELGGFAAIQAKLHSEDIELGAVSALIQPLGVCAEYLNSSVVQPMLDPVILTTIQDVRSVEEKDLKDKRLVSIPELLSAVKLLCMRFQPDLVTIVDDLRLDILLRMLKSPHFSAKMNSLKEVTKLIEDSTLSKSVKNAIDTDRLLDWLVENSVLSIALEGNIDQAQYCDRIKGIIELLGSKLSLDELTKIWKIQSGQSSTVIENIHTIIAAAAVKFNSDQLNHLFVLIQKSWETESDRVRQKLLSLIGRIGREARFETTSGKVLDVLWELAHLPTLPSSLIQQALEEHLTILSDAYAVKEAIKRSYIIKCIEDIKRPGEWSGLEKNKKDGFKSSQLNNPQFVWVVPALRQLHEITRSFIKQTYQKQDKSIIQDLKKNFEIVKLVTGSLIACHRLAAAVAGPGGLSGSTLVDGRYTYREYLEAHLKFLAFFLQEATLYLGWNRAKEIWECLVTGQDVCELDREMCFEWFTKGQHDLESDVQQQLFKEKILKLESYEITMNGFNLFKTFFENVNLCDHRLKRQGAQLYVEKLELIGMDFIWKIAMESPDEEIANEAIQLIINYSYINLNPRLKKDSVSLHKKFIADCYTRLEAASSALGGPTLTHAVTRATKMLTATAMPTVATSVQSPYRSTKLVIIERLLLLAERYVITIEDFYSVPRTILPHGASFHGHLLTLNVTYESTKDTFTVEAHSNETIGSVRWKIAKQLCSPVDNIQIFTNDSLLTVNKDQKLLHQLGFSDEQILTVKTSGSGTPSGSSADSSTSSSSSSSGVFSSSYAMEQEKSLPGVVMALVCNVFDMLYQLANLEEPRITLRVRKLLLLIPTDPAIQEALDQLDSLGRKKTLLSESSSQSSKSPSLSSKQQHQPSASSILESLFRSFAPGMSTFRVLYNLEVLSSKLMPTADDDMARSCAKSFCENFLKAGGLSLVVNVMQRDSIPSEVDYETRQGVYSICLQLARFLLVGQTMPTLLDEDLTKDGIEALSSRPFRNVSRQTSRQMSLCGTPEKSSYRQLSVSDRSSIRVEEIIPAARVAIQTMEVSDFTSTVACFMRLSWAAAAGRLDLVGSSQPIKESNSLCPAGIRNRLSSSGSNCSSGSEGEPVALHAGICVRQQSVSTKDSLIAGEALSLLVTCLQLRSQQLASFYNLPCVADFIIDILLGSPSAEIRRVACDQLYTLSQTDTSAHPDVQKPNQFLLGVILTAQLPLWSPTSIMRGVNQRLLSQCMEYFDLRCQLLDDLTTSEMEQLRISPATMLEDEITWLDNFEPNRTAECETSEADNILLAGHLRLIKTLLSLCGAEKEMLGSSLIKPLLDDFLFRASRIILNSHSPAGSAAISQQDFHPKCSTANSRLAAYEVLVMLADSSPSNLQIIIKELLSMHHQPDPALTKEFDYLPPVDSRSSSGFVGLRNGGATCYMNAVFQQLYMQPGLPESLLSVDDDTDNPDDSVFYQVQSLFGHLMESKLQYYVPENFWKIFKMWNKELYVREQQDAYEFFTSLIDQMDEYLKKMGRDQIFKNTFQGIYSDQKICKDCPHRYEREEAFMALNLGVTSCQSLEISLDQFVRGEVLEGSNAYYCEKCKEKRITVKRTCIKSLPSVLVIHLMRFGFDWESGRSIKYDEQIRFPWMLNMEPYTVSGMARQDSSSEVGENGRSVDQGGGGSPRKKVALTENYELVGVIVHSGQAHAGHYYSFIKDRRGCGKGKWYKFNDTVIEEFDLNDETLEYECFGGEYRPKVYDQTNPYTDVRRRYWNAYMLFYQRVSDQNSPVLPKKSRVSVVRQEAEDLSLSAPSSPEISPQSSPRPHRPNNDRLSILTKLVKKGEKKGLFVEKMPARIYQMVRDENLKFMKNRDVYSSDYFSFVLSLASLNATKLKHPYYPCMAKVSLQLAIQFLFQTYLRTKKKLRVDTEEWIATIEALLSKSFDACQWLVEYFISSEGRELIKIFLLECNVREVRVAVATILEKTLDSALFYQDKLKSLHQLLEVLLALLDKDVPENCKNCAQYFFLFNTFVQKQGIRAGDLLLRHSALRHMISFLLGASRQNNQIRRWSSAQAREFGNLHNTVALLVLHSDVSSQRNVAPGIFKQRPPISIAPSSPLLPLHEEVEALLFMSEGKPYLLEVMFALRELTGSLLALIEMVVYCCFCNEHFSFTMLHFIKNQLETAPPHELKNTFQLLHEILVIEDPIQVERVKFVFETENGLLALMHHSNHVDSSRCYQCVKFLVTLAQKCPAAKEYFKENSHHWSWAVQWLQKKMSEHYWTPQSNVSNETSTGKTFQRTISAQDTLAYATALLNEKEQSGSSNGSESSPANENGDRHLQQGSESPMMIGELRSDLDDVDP

Cl.O=C(CCl)N1CCn2cncc2C1
inactive: [1] -0.443 | [2] -0.129 | [3] -0.134 | [4] -0.354
